Compound activity (PubChem BioAssay)
Hits are enriched below; roughly 5.9% of the tested compounds scored in any of these assays.
HEK293 tox: qHTS of GLP-1 Receptor Inverse Agonists: Cytotox Screen | 410,000 tested, 0.13% active | HEK293 cAMP-luciferase reporter cells, luminescence, 24 h | AID 624418, 2012 | Potency, µM (series often up to 38.3 µM), inactives show at the highest dose activity change, negative = inhibition, hits mostly inhibitors;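 further: loss of luciferase light is scored as toxicity; on the % scale 0 is the no-effect control and ±100 the full control effect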
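A 23 nL compound transfer followed 12 hours of cell culture at 37 deg C; exposure then lasted 24 hr. Luciferase assay detection reagent was dispensed and plates read for luminescence after a 12 min room-temperature wait.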
Gal4-VP16 FLuc: VP16 counterscreen qHTS for inhibitors of ROR gamma transcriptional activity; Drosophila S2 Gal4-VP16 UAS-luciferase, luminescence, 20 h; Potency, µM (top dose mostly 53.6 µM), for inactives: top-dose activity, negative = inhibition, most hits filed as inhibitors; 310,000 tested, 3.5% active; AID 2546, 2010;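 further: Gal4-VP16 expression switched on by copper sulfate through the metallothionein promoter; on the % scale 0 is the no-effect control and ±100 the full control effect; nearly all actives have a fitted effect of over 50% in size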
GLP1R inv ag: qHTS of GLP-1 Receptor Inverse Agonists (Inhibition Mode). HEK293 GLP-1R CRE-luciferase, luminescence, 24 h; GLP-1R form is constitutively active. Potency, µM (titrated, usually from 38.3 µM), inactives show at the top dose activity change, negative = inhibition, most hits filed as inhibitors. 410,000 tested, 1.6% active. AID 624417, 2012; further: on the % scale 0 is the no-effect control and ±100 the full control effect; nearly all actives have a fitted effect of over 55% in size
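Luminescence readout: a drop in cAMP-driven luciferase signal flags inverse agonism at a constitutively active GLP-1R stably expressed in HEK293. Compound exposure lasted 24 hr at 37 deg C, 5% CO2.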
RORg inh: qHTS for inhibitors of ROR gamma transcriptional activity. 310,000 tested, 5.4% active. Drosophila S2 Gal4-RORgamma UAS-luciferase reporter, 20 h. AID 2551, 2010. Potency, µM (top dose mostly 53.6 µM), without a hit: top-dose activity change, negative = inhibition, actives largely listed as inhibitors. Nuclear receptor ROR-gamma (Mus musculus), P51450; further: on the % scale 0 is the no-effect control and ±100 the full control effect; nearly all actives have a fitted effect of over 60% in size
Target sequence (P51450 whole entry, looked up, the tested form may be a part): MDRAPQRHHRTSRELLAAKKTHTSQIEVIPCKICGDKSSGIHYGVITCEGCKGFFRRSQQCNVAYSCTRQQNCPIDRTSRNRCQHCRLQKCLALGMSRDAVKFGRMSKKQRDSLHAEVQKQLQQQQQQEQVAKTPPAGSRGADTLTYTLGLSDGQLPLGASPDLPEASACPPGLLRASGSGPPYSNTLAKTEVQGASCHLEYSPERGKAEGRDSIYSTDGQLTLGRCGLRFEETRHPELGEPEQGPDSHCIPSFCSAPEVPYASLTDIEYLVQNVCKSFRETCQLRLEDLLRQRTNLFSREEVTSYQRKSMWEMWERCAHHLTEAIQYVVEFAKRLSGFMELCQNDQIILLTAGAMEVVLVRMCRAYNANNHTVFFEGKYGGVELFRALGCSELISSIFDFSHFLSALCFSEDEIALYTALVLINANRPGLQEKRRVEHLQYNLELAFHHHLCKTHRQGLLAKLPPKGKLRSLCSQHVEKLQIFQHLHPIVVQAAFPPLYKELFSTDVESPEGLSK
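Luminescence from a UAS-regulated Photinus luciferase reporter in stably transfected Drosophila Schneider cells is measured; decreased signal marks ROR gamma inhibition. Fusion expression is induced by 700 uM copper sulfate for 20 hr.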
GLP-1R agonist: qHTS of GLP-1 Receptor Agonists. 380,000 tested, 0.007% active. HEK293 GLP-1R CRE-luciferase, luminescence, 4-6 h; cells express a hypersensitive GLP-1R form. Glucagon-like peptide 1 receptor (Homo sapiens), P43220. AID 624172, 2012. Potency, µM (highest dose often 45.6 µM), for the others: top-dose activation, actives largely listed as activators; further: % of control where 0% means no effect
* hit, by the source's call; ? = inconclusive; . = no result given; [ ] = remark or other dose. The call rests on the fitted dose curve; in most records, active means well fitted curve in the direction sought with a large enough effect; inconclusive means small, poorly fitted or top-dose-only effect, or another doubt; inactive means no such curve, though single readings can be large; an effect the other way counts as inactive or inconclusive. Potency means the concentration at half of the fitted maximal effect.

SMILES | HEK293 tox | Gal4-VP16 FLuc | GLP1R inv ag | RORg inh | GLP-1R agonist
Cc1ccc(SCc2nc(-c3ccc(C(=O)NCC(C)c4ccccc4)cc3)oc2C)cc1 (configuration not stated) | 0% | . | 4.5µM* | . | .
CCc1cnc2c(c1SCC(=O)Nc1ccc(OC)c(OC)c1)c(=O)n(C)c(=O)n2C | -5% | . | 12% | . | .
COCC(=O)C(C(=O)OC)[C@H](CCc1ccccc1)NC(=O)OC (some centres not stated) | . | 0% | . | 5% | .
COc1cc(C(=O)Nc2nc3ccccc3[nH]2)ccc1OC(F)F | ? | 7.9µM* | -9% | 5µM* | 17%
COc1ccc(CN=C(Nc2ccccc2)SC2CC(=O)NC2=O)cc1 (configuration not stated) | -6% | -9% | -16% | 13µM* | 17%
CCOC(=O)c1c(C)[nH]c(C)c1S(=O)(=O)N1CCCC(C(=O)Nc2cc(C)ccc2C)C1 (configuration not stated) | 1% | . | 16% | . | .
CCOC(=O)c1sc2ncnc(NCc3ccco3)c2c1C | -26% | 11µM* | 1% | 7.9µM* | -2%
Cn1c(Cl)nc2ccccc21 | -11% | 2% | 0% | -14% | -4%
Cn1c(=O)c2c(nc(NCCc3ccccc3)n2Cc2ccc(F)cc2)n(C)c1=O | -4% | 22µM* | -7% | ? | -4%
Fc1ccc(C(NCCc2ccc(Cl)cc2)c2nnc(-c3ccccc3)o2)c(Cl)c1 (configuration not stated) | 1% | . | 10µM* | . | .
O=C(COCCOCCOCC(=O)Nc1c(I)cc(I)c(C(=O)O)c1I)Nc1c(I)cc(I)c(C(=O)O)c1I | . | . | . | . | -3%
N#Cc1ccc(C(=O)NC(=S)N2CCOCC2)cc1 | ? | . | ? | . | 2%
O=C(c1cc(C(F)(F)F)cc(C(F)(F)F)c1)N1CCC2(CC1)CN(Cc1ccccc1)C2 | . | 3% | . | -22% | .
O=S(=O)(NCc1c(Cl)cccc1Oc1ccccc1)c1ccccc1 | 24% | -1% | 10µM* | 2% | 5%
COc1cccc(CNC(=S)Nc2cc(OC)ccc2OC)c1 | -1% | ? | -17% | 13µM* | -1%
Cc1ccccc1Cn1c2ccccc2c2cnn(CC(=O)NCCCc3ccccc3)c(=O)c21 | 0% | . | -8% | . | .
CC(C)(C)N(C=C(Cl)Cl)C(=O)NC1CCCCC1 | -6% | 5% | 9% | -4% | -3%
Cc1ccccc1N1C(=O)c2cccc3c(N(C)CCO)ccc(c23)C1=O | 68% | -2% | 3% | 11µM* | 12%
Cc1cccc(-c2noc(CCCC(=O)Nc3ccc(C(N)=O)cc3)n2)c1 | -30% | 11µM* | 4% | 16µM* | -15%
CC1Cc2ccccc2C(CCc2ccccc2)=N1 (configuration not stated) | 0% | -5% | -1% | 13µM* | 5%
Cc1cc(C)nc(-n2nc(C)cc2NC(=O)c2ccc3c(c2)OCO3)n1 | . | 0% | . | -17% | .
COc1ccc(CCN(C)CCCOc2ccc(S(=O)(=O)c3[nH]c4ccccc4c3C(C)C)cc2)cc1OC | . | 18µM* | . | 14µM* | .
COc1ccccc1NC(=O)CC1S/C(=N/N=C(\C)C2CCCCC2)NC1=O (configuration not stated) | -14% | 0% | ? | -13% | 6%
Cc1cc(=O)n2[nH]c(-c3ccc(C(C)(C)C)cc3)cc2n1 | -24% | 22µM* | -4% | ? | -7%
Cc1ccc(CNC(=S)Nc2ccc(NS(=O)(=O)c3ccc(C)cc3)cc2)cc1 | ? | ? | 10µM* | ? | 0%
SMILES | HEK293 tox | Gal4-VP16 FLuc | GLP1R inv ag | RORg inh | GLP-1R agonist
O=C(NC(=S)Nc1ccc(F)cc1)c1ccc2c(c1)OCCO2 | ? | ? | ? | 7.1µM* | -4%
O=C(OCc1cccc(Cl)c1)c1cc(S(=O)(=O)N2CCCCC2)ccc1N1CCOCC1 | 0% | -12% | ? | 22% | 2%
COc1cccc(NC(=O)c2cc3ccccc3o/c2=N\O)c1 | -22% | 20µM* | ? | 8.9µM* | -5%
CC1=NN(C(N)=S)C(=O)C1N=Nc1ccccc1C(=O)O (configuration not stated) | 16% | -1% | 15% | 13%[1.91 µM] | -1%
NC(=O)c1ccccc1N/C=C/C(=O)c1ccc(Cl)cc1Cl | 14% | 4µM* | ? | 0.63µM* | -1%
O=C(CN1c2ccccc2Sc2ccccc21)NNC(=S)Nc1ccc(Cl)cc1 | 9% | ? | -30% | 10µM* | -3%
OC(c1ccc(F)c(F)c1)c1nc(-c2ccccc2)cs1 (configuration not stated) | -10% | . | -29% | . | -5%
Cc1[nH]c2ccccc2c1Cc1nnc(SCc2ccccc2)o1 | -25% | 6% | 11µM* | ? | 9%
CCc1cc2cc(C)c(C)cc2nc1SCC(=O)NNC(=O)c1ccco1 | -30% | -28% | -1% | ? | 2%
O=C(N/N=C/c1ccco1)c1cc(-c2ccc(Cl)s2)[nH]n1 | 6% | 0% | 17% | 7% | 8%
COc1cc(C(=O)OCC(=O)Nc2ccc(SC(F)F)cc2)cc(OC)c1OC | -3% | 1µM* | -15% | ? | 2%
Clc1ccc(-n2nnc(-c3nccs3)n2)cc1Cl | -10% | 9% | -9% | 16% | -4%
Cc1ccccc1NC(=S)N(Cc1cccs1)C1CCCC1 | 2% | ? | -26% | ? | -1%
Cc1ccc(C(=O)c2ccccc2C(=O)OCC(=O)Nc2ccc(SC(F)F)cc2)cc1 | 7% | ? | 8.9µM* | -6% | -7%
Cc1ccc(S(=O)(=O)N2CCOCC2)cc1-c1n[nH]c(=S)n1-c1ccccc1 | -1% | . | -2% | . | 0%
CCCN(CCC)C(=O)C(CCC(=O)OCCCN1CCN(CCOC(=O)Cc2c(C)n(C(=O)c3ccc(Cl)cc3)c3ccc(OC)cc23)CC1)NC(=O)c1ccccc1 (configuration not stated) | . | . | . | . | 0%
CCc1ccc2[nH]c(=O)c(CN(CCN(C)C)C(=O)Nc3ccccc3)cc2c1 | -24% | -1% | 8.9µM* | 5% | 3%
CCOC(=O)c1c(CSc2ccccc2)n(C)c2cc(Br)c(OCC(O)CNC(CO)(CO)CO)cc12 (configuration not stated) | ? | ? | 8.9µM* | -35% | 0%
C/C(=C\CNc1ncnc2c1ncn2[C@@H]1O[C@H](CO)[C@@H](O)[C@H]1O)CO | . | -7% | . | -16% | .
COc1cccc(NC(=O)CSc2nnc(-c3cc(C)n(-c4ccccc4)c3C)o2)c1 | -2% | 11µM* | ? | 10µM* | -3%
CSc1ccccc1NC(=O)c1ccccn1 | ? | 1.3µM* | ? | 0.45µM* | 11%
O=C(NCc1ccccn1)C(=O)Nc1nc(C23CC4CC(CC(C4)C2)C3)cs1 | -8% | 10µM* | -14% | 2.8µM* | -1%
